Screens (PubChem BioAssay)
Lassa entry inh = blocks Lassa virus binding to or entry into cells. Potency, µM (series often up to 37.9 µM), for the others: at the highest dose activity change, negative = inhibition, usual class: inhibitors. AID 540256. 300,000 compounds, 1.2% hits. Lassa virus pseudotype entry inhibition, cell reporter; calls by dose curve; tested in HEK293 cells; note: potency is the fitted concentration of half-maximal effect; nearly all actives have a fitted effect of over 50% in size
HCV inh = inhibitors of hepatitis C virus infection; Huh7.5.1 HCVcc-Cre infection, luciferase reporter, 44 h; Potency, µM (top dose mostly 41.8 µM), for the others: at the top dose activity change, negative = inhibition, hits mostly inhibitors; 340,000 compounds, 3.4% hits; AID 651820; note: potency is the fitted concentration of half-maximal effect
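Cells seeded at 1,000/well and cultured 4 h, then compounds added followed by HCVcc-Cre virus (~0.5 moi). After 44 h further culture, luciferase substrate was added, plates held 15 min at room temperature, and luminescence read for 15 sec.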
MARV entry inh = inhibitors of Marburg virus binding or cell entry. Marburg virus pseudotyped entry inhibition, cell reporter. Potency, µM (titrated, usually from 37.8 µM), inactives show at the top dose activity change, negative = inhibition, usual class: inhibitors. 300,000 compounds, 1.8% hits. AID 540276; calls by dose curve; tested in HEK293 cells; note: potency is the fitted concentration of half-maximal effect
Pf growth 48h = inhibits P. falciparum growth in the first generation, 48 h; Potency, µM (series often up to 28.7 µM), inactives show at the highest dose activity change, negative = inhibition, usual class: inhibitors; 310,000 compounds, 5.9% hits; P. falciparum luciferase growth in erythrocytes, 48 h; note: potency is the fitted concentration of half-maximal effect
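Firefly luciferase activity from engineered P. falciparum reports growth; inhibitors lower the luminescent signal. Cultures contained 2% hematocrit erythrocytes at 0.1% final parasitemia.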
Pf growth 96h = P. falciparum growth inhibition at 96 hours | P. falciparum luciferase reporter growth, 96 h | Potency, µM (series often up to 28.7 µM), for inactives: at the top dose activity change, negative = inhibition, hits mostly inhibitors | 320,000 compounds, 6.9% hits | AID 504834; note: potency is the fitted concentration of half-maximal effect
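Readout is luminescence from an integrated firefly luciferase in P. falciparum. Red cells, 2% hematocrit and 0.05% parasitemia final, were cultured with compound through two parasite generations (96 hours) at 37 C, 5% CO2.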
HCMV antiviral = inhibitors of human cytomegalovirus; HFF cells, HCMV-luciferase reporter, 72 h; hits give low values; activity change, negative = inhibition, % at 57.5 µM; 410,000 compounds, 4.5% hits; AID 1259415; in the data active = activity change below about -60%; inconclusive = no clear call, values can overlap the other calls; inactive = above about -39%
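Two-dose cell screen: HFF monolayers treated with compounds and infected with luciferase-expressing HCMV at 1 PFU/cell, 72 h at 37C, then lysed for luciferase measurement.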
* marks the source's active call; other numbers are inactive results; [ ] = another dose, or the depositor's remark. Only some compounds are listed: those with a hit (about 14% of all), similar ones and a draw of the others. Unless noted, calls come from the whole dose curve; as a rule, active = well fitted inhibition curve with a large enough effect; inconclusive = small, poorly fitted or top-dose-only effect, or another doubt; inactive = no such curve, though single readings can be large or run the other way. % is set by controls: 0 for no effect and ±100 for the full control effect.

`CC(C)c1cc(C(=O)N2CCCC(CCC(=O)N3CCN(c4ccccn4)CC3)C2)no1` (stereo not drawn) gave Lassa entry inh 6%, HCV inh inconclusive, MARV entry inh -20%[46.1 µM], Pf growth 48h inconclusive, Pf growth 96h inconclusive and HCMV antiviral -62*.
O=C(Nc1ccc(-c2nc3ccccc3[nH]2)cc1)C1CCCN(Cc2ccn[nH]2)C1 (stereo not drawn) was read as HCMV antiviral 17.
For CN(c1ccccc1)S(=O)(=O)c1cccc(NS(=O)(=O)c2cccc(C(=O)O)c2)c1 the results were Lassa entry inh 6%, HCV inh 25%, MARV entry inh inconclusive, Pf growth 48h 3%, Pf growth 96h -24% and HCMV antiviral 22.
CCc1cc(=O)oc2c3c(cc(OCC(=O)NCc4cccnc4)c12)OC(C)(C)CC3 was read as HCV inh inconclusive, Pf growth 48h 9.3µM*, Pf growth 96h inconclusive and HCMV antiviral -27.
`COC(=O)c1sccc1NC(=O)c1ccncc1` gave Lassa entry inh -16%, HCV inh -6%, MARV entry inh 0.1µM*, Pf growth 48h 13% and HCMV antiviral 22.
`COc1ccccc1N1CCN(c2ccc3ccccc3n2)CC1` gave Lassa entry inh inconclusive, HCV inh inconclusive, MARV entry inh inconclusive, Pf growth 48h 104%, Pf growth 96h 180% and HCMV antiviral 77.
For O=C1NCCCC1C(=O)N1CCCCC1 (stereo not drawn) the results were Lassa entry inh -2%[46.1 µM], HCV inh 3%, MARV entry inh 12%[46.1 µM], Pf growth 48h 0%, Pf growth 96h 42% and HCMV antiviral 36.
`CC(C)Oc1ccccc1OC1(C)CCN(Cc2ccc(OC(F)(F)F)cc2)C1` (stereo not drawn) gave HCMV antiviral 1.
`CN(C(=O)C1CCN(S(=O)(=O)c2cccs2)CC1)C1CCCCC1` gave Lassa entry inh -12%, HCV inh 21%, MARV entry inh 10%, Pf growth 48h -16%, Pf growth 96h 1.7µM* and HCMV antiviral -27.
CCCC(=O)NC(Nc1ccccc1F)C(Cl)(Cl)Cl (stereo not drawn) was read as MARV entry inh 4%, Pf growth 48h inconclusive and Pf growth 96h inconclusive.
For NC(=O)c1cccc2c1C(=O)N(C1CCCCC1)C2 the results were Lassa entry inh 2%, HCV inh 1%, MARV entry inh -11%, Pf growth 48h 5%, Pf growth 96h 9.3µM* and HCMV antiviral -24.
For Nc1nc(NCc2ccco2)nc(N2CCOCC2)c1[N+](=O)[O-] the results were Lassa entry inh -2%, HCV inh -22%, MARV entry inh -14%, Pf growth 48h -3%, Pf growth 96h 9% and HCMV antiviral 2.
Cc1ccc2nc(NC(=O)c3cccs3)sc2c1 was read as Lassa entry inh 2.5µM*, HCV inh -3%, MARV entry inh 3.2µM*, Pf growth 48h 75%, Pf growth 96h inconclusive and HCMV antiviral 14.
CCO[C@H]1OC(C(=O)N2CCN(Cc3ccc4c(c3)OCO4)CC2)=C[C@@H](C2CCCCC2)[C@@H]1CCCO was read as HCV inh inconclusive, Pf growth 48h inconclusive, Pf growth 96h 4.1µM* and HCMV antiviral -12.
For Cc1ccc(S(=O)(=O)Cn2nnnc2CN(Cc2ccco2)Cc2cccs2)cc1 the results were Lassa entry inh -12%, HCV inh 4%, MARV entry inh -15%, Pf growth 48h 10µM*, Pf growth 96h 18% and HCMV antiviral -14.
`COc1cccc(-n2c(-c3ccco3)nc3c(cnn3-c3ccc(Cl)cc3)c2=O)c1` gave Lassa entry inh inconclusive, MARV entry inh -28%[46.1 µM] and HCMV antiviral -67*.
CC(C)(C)OC(=O)N1CC=C2C(C#N)=C(N)C(C#N)(C#N)[C@H](c3cccnc3)[C@H]2C1 was read as Lassa entry inh -13%, HCV inh -3%, MARV entry inh 0%, Pf growth 48h -20% and HCMV antiviral -22.
For CC1(C(=O)Nc2cccc3ccccc23)CCN1C(=O)Cc1ccccc1Cl (stereo not drawn) the results were HCMV antiviral -12.
`O=C(CSc1nc(-c2ccccc2)nn1C(=O)c1ccccc1)Nc1cccc([N+](=O)[O-])c1` gave Lassa entry inh inconclusive, HCV inh 25µM*, MARV entry inh -2%, Pf growth 48h 5%, Pf growth 96h 22% and HCMV antiviral 50.
For CCOC(=O)c1cnc2cc(-c3ccc(Br)cc3)nn2c1C the results were HCV inh 9%, Pf growth 48h 46%, Pf growth 96h 13µM* and HCMV antiviral 67.
CCOC(=O)/C=C(C)\C=C\c1c[nH]c2ccccc12 was read as Lassa entry inh 0%, HCV inh inconclusive, MARV entry inh 6%, Pf growth 48h 13µM*, Pf growth 96h 0% and HCMV antiviral 1.
For O=[N+]([O-])c1ccc(NC(=S)NCCc2ccc(F)cc2)cc1 the results were Lassa entry inh inconclusive, HCV inh inconclusive, MARV entry inh inconclusive, Pf growth 48h 10µM*, Pf growth 96h 5.2µM* and HCMV antiviral -98*.
For Cc1cc(C(=O)CSc2nnc(-c3cccs3)o2)c(C)n1-c1ccccc1 the results were Lassa entry inh -18%, HCV inh 8.9µM*, MARV entry inh inconclusive, Pf growth 48h 15%, Pf growth 96h inconclusive and HCMV antiviral -23.
For CCCSc1nnc(NC(=O)c2cc(=O)c3ccccc3o2)s1 the results were Lassa entry inh -1%[46.1 µM], MARV entry inh inconclusive and HCMV antiviral 13.
`O=C(O)COCC(=O)N1CCCN(c2ccc(C(F)(F)F)cn2)CC1` gave Lassa entry inh 0%[46.1 µM], HCV inh 10%, MARV entry inh 2%[46.1 µM], Pf growth 48h 0%, Pf growth 96h 25% and HCMV antiviral 27.
For CCOC(=O)c1ccc(NC(=O)C2Cc3ccccc3C(=O)O2)cc1 (stereo not drawn) the results were Lassa entry inh 19%[46.1 µM], MARV entry inh inconclusive and HCMV antiviral -14.
CCOC(=O)c1ccc(S(=O)(=O)N2CCN(C(=O)c3cc4ccccc4o3)CC2)cc1 was read as Lassa entry inh -24%, HCV inh 5%, MARV entry inh -29%, Pf growth 48h 9.3µM*, Pf growth 96h inconclusive and HCMV antiviral 0.
Screening CCSc1nc2nc(C)cc(C)n2n1 returned Lassa entry inh 19%, HCV inh -4%, MARV entry inh 9%, Pf growth 48h 26%, Pf growth 96h 12µM* and HCMV antiviral 4.
